Measured values as given in PubChem BioAssay AID1942 (Johns Hopkins Ion Channel Center, 2009).
About 580 (24%) of roughly 2,400 compounds were called active. The list is a sample of the results. Unmarked numbers belong to inactive results.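 The calls were made as follows: active = activity change at or above the mean plus 3 SD of buffer wells without dofetilide, per plate; inactive = the rest.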

Target: Potassium voltage-gated channel subfamily KQT member 2 (Rattus norvegicus) (UniProt O88943)
Assay: rat KCNQ2 channel activation by compounds alone, confirmation, counter-screen for hERG block protector project, cell-based, CHO, FluxOR thallium flux (AID 1942);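 also: normalized value minus buffer-control mean plus three SD of buffer wells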
Conditions: CHO-KCNQ2 cells, FluxOR thallium flux fluorescence; at 10 µM; active compounds read high

Potassium voltage-gated channel subfamily KQT member 2 (Rattus norvegicus), sequence (O88943 whole entry, looked up): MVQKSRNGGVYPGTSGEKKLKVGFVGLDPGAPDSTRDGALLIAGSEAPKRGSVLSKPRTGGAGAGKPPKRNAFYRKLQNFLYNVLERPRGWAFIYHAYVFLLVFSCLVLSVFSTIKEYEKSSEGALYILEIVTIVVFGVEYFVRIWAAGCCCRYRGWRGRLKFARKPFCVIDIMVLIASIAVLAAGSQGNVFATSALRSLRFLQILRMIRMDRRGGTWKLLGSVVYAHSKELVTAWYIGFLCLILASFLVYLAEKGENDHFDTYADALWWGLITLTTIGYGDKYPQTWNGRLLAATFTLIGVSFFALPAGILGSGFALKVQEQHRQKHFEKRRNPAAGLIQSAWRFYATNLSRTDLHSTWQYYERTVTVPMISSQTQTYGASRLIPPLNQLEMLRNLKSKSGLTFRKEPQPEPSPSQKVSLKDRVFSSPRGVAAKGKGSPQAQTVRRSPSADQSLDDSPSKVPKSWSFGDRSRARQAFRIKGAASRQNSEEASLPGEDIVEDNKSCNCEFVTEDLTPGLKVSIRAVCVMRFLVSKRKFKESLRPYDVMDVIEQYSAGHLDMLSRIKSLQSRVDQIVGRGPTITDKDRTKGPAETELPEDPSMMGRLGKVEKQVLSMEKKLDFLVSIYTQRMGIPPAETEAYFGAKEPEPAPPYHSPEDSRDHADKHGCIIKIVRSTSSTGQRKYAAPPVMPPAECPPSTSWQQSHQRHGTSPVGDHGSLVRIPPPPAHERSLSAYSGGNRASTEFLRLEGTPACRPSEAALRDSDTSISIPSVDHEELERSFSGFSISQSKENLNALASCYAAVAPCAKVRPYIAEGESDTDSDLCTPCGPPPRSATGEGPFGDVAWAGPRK

Compound	activity change, less the hit threshold
COc1ccc(N2C(=O)/C(=C/c3cccs3)NC2=S)cc1	-15.1%
CC(C)CSC1=NSC2=NC(=O)/C(=C\c3ccccc3)C(=N)N12	1.1% (active)
CCC(C)(C)C1CCc2c(sc(NC(=O)c3ccccc3C(=O)O)c2C#N)C1 (centres undefined)	38.4% (active)
CCOC(=O)CP(=O)(c1ccccc1)c1ccccc1	-20%
N/C(=N\OS(=O)(=O)c1cccc([N+](=O)[O-])c1)c1ccncc1	1.3% (active)
COc1ccc(NC(=O)C(=O)NNC(=O)COc2ccc(Cl)cc2)c(OC)c1	15.6% (active)
COc1ccc(OCC(=O)NNC(=O)C(=O)Nc2cc(OC)ccc2OC)cc1	15.9% (active)
Cc1nnc(N2C(=O)C(=O)/C(=C(\O)c3ccc4c(c3)CC(C)O4)C2c2ccccc2)s1 (centres undefined)	-7.2%
O=C(CSc1ccccc1)N1CCN(S(=O)(=O)c2cccs2)CC1	-6.8%
CCn1c(SCC(=O)NC(=O)NCc2ccco2)nc2sc(C)c(C)c2c1=O	19.7% (active)
Cc1ccc2c(c1)c1nnc(SCC(=O)Nc3ccc(N(C)C)cc3)nc1n2CC(=O)O	-16.6%
CCOC(=O)NC(=O)/C(C#N)=N\Nc1ccc(Cl)cc1	-17.6%
O=C(CCc1ccc(S(=O)(=O)N2CCCCC2)cc1)c1nnc(-c2ccccc2)o1	-13.3%
COc1ccc(/C(C)=N/Nc2ccc(C(=O)O)cc2)c(OC)c1	-18.1%
Cc1ccccc1-n1c(SCC(=O)N(C)C2CCS(=O)(=O)C2)nnc1-c1ccncc1 (centres undefined)	-7.7%
CC(=O)c1cc(N2CCC(C(=O)O)CC2)ccc1[N+](=O)[O-]	-24.9%
O=c1c2cc(Cl)ccc2[nH]c(=S)n1Cc1cccs1	-11.7%
O=[N+]([O-])c1cc(F)c2cccnc2c1O	6.4% (active)
Cc1ccc(SCc2ccc(C(=O)N3CCCC3)cc2)cc1	-13.9%
COc1cc(NC(=O)c2cc(-c3cccnc3)nc3ccc(C)cc23)c(OC)cc1Cl	-13.9%
CC(C)(C)C(=O)NC(=S)N1CCOCC1	-8%
CCCCCCc1cc2cc(-c3nnc(-c4ccccc4)o3)c(=O)oc2cc1O	-23.8%
CC12CCC3(CO)COC(c4ccccc4O1)C2C3 (centres undefined)	-21.5%
O=C(CN(C(=O)CNS(=O)(=O)c1ccc(F)cc1)c1cccc(F)c1)NCC1CCCO1 (centres undefined)	-19%
O=C(Nn1c(O)c(C=C2N=c3ccccc3=N2)sc1=S)c1cccc(Cl)c1	-23.1%

Compound	activity change, less the hit threshold
COc1ccc(NC(=O)c2ccc(COCC(F)(F)C(F)F)cc2)cc1	-19.7%
CCOc1ccc2[nH]cc(S(=O)(=O)c3ccc(F)cc3)c(=O)c2c1	-19.1%
COc1ccc(-c2ccc(/C=N/NC(=O)c3cccnc3)o2)c([N+](=O)[O-])c1	-11.4%
CC(C)(C)c1ccc(C(=O)NC(=S)N2CCCCCC2)cc1	18.8% (active)
Oc1c(N=NC(=S)Nc2ccccc2F)c2ccccc2n1Cc1ccccc1Cl	-10%
Cc1cc(C)c(NC(=O)C2CC3CCC2C3)c(C)c1 (centres undefined)	75.9% (active)
CCCN(CCC)C(=S)NC(=O)c1ccc(Cl)cc1Cl	55% (active)
CC1=Nc2ccc(C)cc2/C1=C/c1c(N)n2c(S(=O)(=O)C(C)C)nsc2nc1=O	-27%
O=C(COc1ccc(Br)cc1Br)NC(=S)N1CCCc2ccccc21	-16.8%
CSc1nc(-c2ccccc2)[nH]c(=S)c1C(C)=O	72.6% (active)
Cc1cccc(NC(=S)NNC(=O)c2csc3c2CCC(C)C3)c1 (centres undefined)	-8.1%
O=C(OCCNc1ccc(C(F)(F)F)cc1[N+](=O)[O-])c1cc2ccccc2oc1=O	-14.3%
COc1cc(NC(=O)CSc2ncnc3sc4c(c23)CCC(C)C4)c(C(=O)O)cc1OC (centres undefined)	89.6% (active)
C=CCn1c(N2CCCCCC2)nc2c1c(=O)n(C)c(=O)n2C	-13.9%
CC(NC(=O)c1ccncc1)C(C)(C)C (centres undefined)	2.9% (active)
COc1ccc(-c2cnn(C3CCS(=O)(=O)C3)c2N)cc1 (centres undefined)	-16.8%
CC1CCCC(NC(=S)NC(=O)c2cncc(Br)c2)C1C (centres undefined)	-12%
CC(C)(C)c1ccc(/C=C/C(=O)N2CCCCC2)cc1	5.1% (active)
CC1=CCC[C@@H]2[C@@](C)(CC/C(C)=C/C(=O)O)[C@H](C)CC[C@@]12C	-3.2%
CCCCC1C2=C(CCCC2=O)OC2=C1C(=O)CCC2	-25.6%
O=C(NC(=S)N1CCN(c2ccccc2)CC1)c1ccccc1	11.4% (active)
Cn1c(CNC(=O)CNC(=O)c2ccc(F)cc2)cc(=O)n(C)c1=O	-10.8%
O=C(NC1CCCC1)C(c1ccncc1)N(Cc1ccccc1F)C(=O)c1csnn1 (centres undefined)	-8.5%
CCCn1nnnc1NC(=O)c1cc(Cl)ccc1Cl	-33.4%
